Screens: PubChem BioAssay, National Center for Advancing Translational Sciences (NCATS)
Compounds with a hit are over-represented: about 11% of the library has one in this group of screens.
Sfp PPTase inh: Sfp phosphopantetheinyl transferase inhibition; Q9F4F7; Biochemical Sfp PPTase activity, qHTS; Potency, µM, for the others: largest response in the series, negative = inhibition, most hits filed as inhibitors; 3.5% of 310,000 active;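 further: the enzyme is Sfp with the accession as filed and its product quenches rhodamine fluorescence; potency means the concentration at half of the fitted maximal effect; 0% = enzyme reaction without inhibitor and -100% = no enzyme wells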
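Reaction rates are the 30-min fluorescence difference (ex 525, em 598 nm) in wells containing 15 nM Sfp, 5 uM rhodamine-CoA and 12.5 uM BHQ-2-YbbR at pH 7.6 with 10 mM MgCl2.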
Tau FP inhib: blocks human tau fibril formation measured by polarization; 0.39% of 280,000 active; Potency, µM (doses to about 57.7 µM), for inactives: top-dose activity, negative = inhibition, usual class: inhibitors; P10636; K18 P301L tau heparin fibrillization, Alexa594 FP, 6 h; AID 1468; further: potency means the concentration at half of the fitted maximal effect; nearly all actives have a fitted effect of over 55% in size
Target sequence (P10636 561-689 P618L limits assumed): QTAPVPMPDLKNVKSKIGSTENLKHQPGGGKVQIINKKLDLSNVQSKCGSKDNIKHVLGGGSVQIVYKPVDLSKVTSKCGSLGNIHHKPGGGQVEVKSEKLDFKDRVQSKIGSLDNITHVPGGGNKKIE
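Human K18 P301L fragment (15 uM unlabeled plus 0.24 uM Alexa 594-labeled) in 100 mM sodium acetate pH 7 with compound, aggregation induced by 20 uM heparin for 6 hr at 37 C. ThT (30 uM) added for 1 hr, then Alexa 594 FP read.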
Tau ThT inhib: tau fibrillization inhibition (ThT binding); Potency, µM (series often up to 57.4 µM), inactives show top-dose activity, negative = inhibition, most hits filed as inhibitors; recombinant tau K18 P301L, heparin-induced fibrillization, ThT fluorescence; 2.1% of 270,000 active; P10636; further: potency means the concentration at half of the fitted maximal effect; nearly all actives have a fitted effect of over 55% in size
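Heparin-induced fibrillization of the P301L-mutant K18 repeat-domain fragment of human tau was followed by ThT binding in quantitative high-throughput format.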
G9a inh: blocks human histone lysine methyltransferase G9a | G9a H3K9 monomethylation, AlphaScreen, 2 h | Potency, µM (series often up to 102 µM), for inactives: top-dose activity, negative = inhibition, hits mostly inhibitors | 8.8% of 350,000 active | AID 504332; further: potency means the concentration at half of the fitted maximal effect; nearly all actives have a fitted effect of over 75% in size
Target sequence (Q96KQ7 913-1193 limits assumed): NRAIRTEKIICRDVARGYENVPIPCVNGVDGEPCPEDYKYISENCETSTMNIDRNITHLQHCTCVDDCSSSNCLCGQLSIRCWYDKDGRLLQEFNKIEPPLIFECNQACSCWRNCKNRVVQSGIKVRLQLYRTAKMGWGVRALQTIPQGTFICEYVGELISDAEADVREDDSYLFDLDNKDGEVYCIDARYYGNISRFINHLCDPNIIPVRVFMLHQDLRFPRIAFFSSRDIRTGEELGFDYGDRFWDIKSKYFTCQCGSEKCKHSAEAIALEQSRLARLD
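AlphaScreen read-out: biotin-H3K9 peptide (500 nM) methylation by 20 nM enzyme with 20 uM SAM, 2 h at room temperature after 15 min compound preincubation; anti-monomethyl H3K9 antibody plus donor/acceptor beads, 10 min dark.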
Coupling enz: coupling enzyme interference in Giardia aldolase counter-screen | coupling enzyme system counterscreen, AmpLite Red fluorescence | activity change, negative = inhibition, % at 58.2 µM, hits read low | 0.67% of 290,000 active | AID 2472; in the data active means activity change below about -30%
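Compounds tested against the coupling enzymes alone at 57.5 uM final; readout was AmpLite Red fluorescence (525/598 nm) after 20 min at RT.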
Tau fluor cs: counter-screen for tau fibril formation inhibitors | 0.93% of 280,000 active | Potency, µM (series often up to 57.7 µM), for the others: top-dose activity change, negative = decrease | tau K18 P301L Alexa594 fluorescence, heparin fibrillization; further: potency means the concentration at half of the fitted maximal effect; nearly all actives have a fitted effect of over 55% in size
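Human tau K18 P301L (15 uM unlabeled, 0.24 uM Alexa 594-labeled) in 100 mM sodium acetate pH 7 with 20 uM heparin, 6 hr at 37 C. ThT 30 uM added, 1 hr ambient; Alexa 594 FP and total fluorescence read at 555/632 nm.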
Numbers without * were called inactive; ? = inconclusive; . = not tested or not shown; ! = not confirmed by another sample; [ ] = another dose, or the depositor's remark. Unless noted, the call rests on the fitted dose curve; in most records, active means well fitted curve in the direction sought with a large enough effect; inconclusive means small, poorly fitted or top-dose-only effect, or another doubt; inactive means no such curve, though single readings can be large; an effect the other way counts as inactive or inconclusive. Unless noted, on the % scale 0 is the no-effect control and ±100 the full control effect.

SMILES | Sfp PPTase inh | Tau FP inhib | Tau ThT inhib | G9a inh | Coupling enz | Tau fluor cs
C[C@]12Cc3cn4c(nc3C=C1CCC1C2CC[C@@]2(C)[C@H]1CC[C@@]2(O)C#N)nc1ccccc14 (some centres not stated) | . | -3.6% | -7.4% | ? | . | -1.7%
Cc1cccc(C2=NCC(=O)N(CC(=O)NCc3ccco3)c3sc4c(c32)CCCC4)c1 | 22.4µM* | ? | ? | ? | -8.6 | -14.4%
COc1cc(C=C2C(=O)NC(=O)NC2=O)ccc1O | ? | -2.9% | ? | -11.4%[12.7 µM] | -3.3 | -19.8%
NCCCC[C@H](N[C@@H](CCc1ccccc1)C(=O)O)C(=O)N1CCC[C@H]1C(=O)O | 17.4% | . | . | 10µM*! | 0.1 | .
CCC12C=CCN3CCC4(c5ccc(OC)cc5N(C)C4[C@@](O)(C(=O)OC)C1OC(C)=O)C32 (some centres not stated) | 2.8% | 0.3% | -3.1% | . | -1.4 | -5.9%
CC1CC2CCC(O2)C(C)C(=O)OC(C)CC2CCC(O2)C(C)C(=O)OC(C)CC2CCC(O2)C(C)C(=O)OC(C)CC2CCC(O2)C(C)C(=O)O1 (configuration not stated) | 7.7% | . | . | . | 0.0 | .
O=[N+]([O-])c1ccc(N2CCCCCC2)c2ncccc12 | ? | -3.9% | 15.8µM* | 25.1µM* | -9.6 | -28.4%
Cc1cccc(N=Cc2c(O)n(-c3ccccc3C)c(=O)[nH]c2=O)c1 | 6.6% | -11.8% | -21.0% | -35.1% | 0.5 | -17.4%
C/C(=N\N(C)c1ccccc1)c1c(O)[nH]c(=O)[nH]c1=O | 7.2% | 1.9% | 3.3% | 50.1µM* | -0.3 | 11.6%
COP(=S)(OC)Oc1ccc(Sc2ccc(OP(=S)(OC)OC)cc2)cc1 | 39.8µM* | . | . | ? | . | .
COCCNC(=O)Cn1cc(C=C2C(=O)NC(=O)NC2=O)c2ccccc21 | 15.4% | . | . | 5.9% | 1.9 | .
Cc1cc(C(=O)OCC(=O)Nc2ccccc2F)c(C)n1C1CC1 | . | . | . | 50.1µM* | . | .
N#CCCn1cc(C(=O)O)c(-c2cccc([N+](=O)[O-])c2)n1 | 4.9% | -2.3% | -5.0% | -28.9% | 2.3 | -7.8%
CCOc1cccc(CC(=O)NCc2ccc3c(c2)CCN3C(=O)c2cccc(C)c2)c1OCC | . | -3.3% | ? | -38.5%[59 µM] | . | -13.4%
CCOc1ccc(N2C(=O)NC(=O)/C(=C/c3cnc(SC)nc3)C2=O)cc1 | 28.2µM* | ? | ? | 8.91µM* | 5.3 | -26.8%
O=C(Cc1ccc(Cl)c(Cl)c1)N1CCCC[C@H]1CN1CCCC1 | -9.0% | -9.4% | -16.4% | . | 2.4 | -14.1%
CCCCCC[C@H]1C(=O)O[C@H](C)[C@H](NC(=O)c2cccc(NC=O)c2O)C(=O)O[C@@H](C)[C@@H]1OC(=O)CC(C)C | 10.3% | 10.9% | -12.5% | . | 15.8 | ?
CC(=O)OCC1=C(C(=O)O)N2C(=O)[C@@H](N)[C@@H]2SC1 | 22.4µM* | . | . | 0.4%[5.15 µM] | 0.0 | .
CCN1C(=O)NC(=O)/C(=C\c2cn(CC(=O)O)c3ccccc23)C1=O | 2.4% | . | . | 8.5%[2.33 µM] | -1.2 | .
Cc1noc(C)c1C(=O)N1CCC2(CC1)Oc1ccc(F)cc1C(=O)C21CC(c2ccc(Cl)cc2)=NO1 (configuration not stated) | 6.5% | 4.2% | ? | -9.8%[59 µM] | 0.8 | -18.0%
COC(=O)c1ccc(N2C(=O)CC(N3CCC(O)(c4ccc(Br)cc4)CC3)C2=O)cc1 (configuration not stated) | 7.0% | -9.7% | ? | 11.2µM* | 3.5 | -16.6%
O=[N+]([O-])c1ccc(N2CCCNCC2)c2ncccc12 | -3.9% | 0.8% | ? | ? | -7.0 | -3.6%
O=c1[nH]c(=O)n(Cc2ccc(F)cc2)c(O)c1/C=N/Nc1ccccc1 | -8.1% | 6.1% | . | 10µM* | -0.3 | ?
CCCN(CCC)c1c([N+](=O)[O-])cc(S(N)(=O)=O)cc1[N+](=O)[O-] | 14.5% | . | . | . | -6.7 | .
Fc1ccc(C(OCCN2CCN(C/C=C/c3ccccc3)CC2)c2ccc(F)cc2)cc1 | 44.7µM* | 3.5% | ? | 11.2µM* | . | -21.0%
SMILES | Sfp PPTase inh | Tau FP inhib | Tau ThT inhib | G9a inh | Coupling enz | Tau fluor cs
O=C1NC(=O)C(=Cc2coc3ccccc3c2=O)C(=O)N1 | 39.8µM* | ? | ? | 35.5µM* | 4.7 | -18.5%
CC(CNC(=O)c1cccnc1)NC(=O)c1cccnc1 (configuration not stated) | 2.0% | . | . | ? | . | .
CCC(C)n1c(=O)[nH]c(C)c(Br)c1=O (configuration not stated) | 11.7% | . | . | . | 0.3 | .
ClC1=C(Cl)C(Cl)(C2(Cl)C(Cl)=C(Cl)C(Cl)=C2Cl)C(Cl)=C1Cl | ? | . | . | . | -14.2 | .
O=C(NC(=S)N1C[C@H]2C[C@H](C1)c1cccc(=O)n1C2)c1ccc(Cl)cc1 | -14.9% | . | . | ? | -0.5 | .
Cn1c(O)c(C(c2ccccn2)c2c(O)n(C)c(=S)[nH]c2=O)c(=O)[nH]c1=S | 79.4µM* | -13.6% | ? | 21.9%[0.0925 µM] | 4.3 | -12.4%
Cn1c(O)c(C(=N)COc2ccccc2)c(=O)n(C)c1=O | 3.7% | -2.6% | ? | 15.0%[0.0925 µM] | -0.2 | 4.9%
O=c1[nH]c(=O)n(C2CCCCC2)c(O)c1C1=Nc2ccccc2SC(c2ccc(Cl)cc2)C1 (configuration not stated) | . | ? | -11.7% | 2.2%[59 µM] | . | ?
O=c1oc2ccccc2c(O)c1C(c1ccccn1)c1c(O)c2ccccc2oc1=O | -2.8% | 11.9% | ? | . | 8.4 | -19.0%
Cc1ccc(Sc2ccc(C=C3C(=O)N(C)C(=O)N(C)C3=O)o2)cc1 | 8.91µM* | -9.7% | ? | . | -11.4 | 6.3%
O=[N+]([O-])c1ccc(N2CCCC(C(F)(F)F)C2)c2ccncc12 (configuration not stated) | -7.1% | . | . | 50.1µM* | -11.4 | .
O=C1CC(O)(CF)CCO1 (configuration not stated) | 6.2% | . | . | . | -0.9 | .
CCCCC/C=C\C/C=C\C/C=C\CCCCC(=O)NCCc1ccc(O)c(O)c1 | 11.1% | -1.9% | 10.9% | . | 2.7 | 1.8%
O=C(O)Cn1cc(/C=C2\C(=O)NC(=O)N(c3ccc(Br)cc3)C2=O)c2ccccc21 | 28.2µM* | . | . | 56.2µM* | 3.9 | .
CCN(CC)C(=O)CN1CCN(c2ccccc2F)CC1 | -20.3% | -6.3% | -12.9% | 31.6µM* | -0.3 | -5.9%
COc1cccc(-c2nnc3n(Cc4ccccc4Cl)c(=O)c4ccccc4n23)c1O | . | 13.1% | ? | -8.8%[59 µM] | . | -26.8%
CN(C)c1ccc(C=C2C(=O)NC(=O)NC2=O)cc1[N+](=O)[O-] | 25.1µM* | -11.3% | ? | ? | 1.8 | -19.1%
CCOC(=O)C1CCN(/C=C2/C(=O)NC(=S)N(c3cccc(OC)c3)C2=O)CC1 | 0.5% | 2.2% | -11.8% | 22.4µM* | 2.3 | -6.6%
